From PubChem BioAssay (Tox21) come the findings set out here.

Values without a mark were called inactive. Results filed as inconclusive are left out. Active and inactive are the calls of the source. Calls follow the shape of the dose curve; as a rule, active = well fitted curve in the direction sought with a large enough effect in the repeat runs; inconclusive = weak or mixed curves; inactive = no such curve, though single readings can be large; an effect the other way counts as inactive or inconclusive.

Experiment [1] can be described thus: Caspase-3/7 induction in CHO-K1 cells by small molecules, qHTS assay (AID 1346980). Also: nearly all actives have a fitted effect of over 15% in size. Also: potency is read from the fitted curve at half-maximal effect. The method, boiled down: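 Luminescent Caspase-Glo 3/7 read (30min, room temperature) quantified apoptosis induction. Cells were wild-type CHO-K1, treated with compound for 17hr at 37 C and 5% CO2.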
(In general: qHTS replaces the single test concentration by a dilution series.)

Experiment [2] deals with Nuclear receptor subfamily 1 group I member 2 (Homo sapiens) (UniProt O75469). The experiment in a line: Human pregnane X receptor (PXR) small molecule agonists, qHTS assay (AID 1346982). Also: nearly all actives have a fitted effect of over 35% in size. Also: potency is read from the fitted curve at half-maximal effect. A digest of the protocol:
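Luciferase signal from ONE-Glo (30 min, room temperature) measured activation of hPXR-driven CYP3A4 reporter expression in PXR-Luc HepG2 cells treated with compounds for 24 hr at 37 C.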

Experiment [3] has as its target Cytochrome P450 2D6 (Homo sapiens) (UniProt P10635). The experiment in a line: Cytochrome P450 Family 2 Subfamily D Member 6 (CYP2D6) small molecule antagonists: luciferase reporter qHTS assay (AID 1671196). Also: nearly all actives have a fitted effect of over 50% in size. Also: potency is read from the fitted curve at half-maximal effect. The method, boiled down:
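Read-out is luminescence from luciferin formed by CYP2D6 turnover of a proluciferin substrate, recorded as relative luminescence units. Reactions ran 1 h at room temperature after NADPH regeneration solution was added.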

Experiment [4] deals with Cytochrome P450 2C19 (Homo sapiens) (UniProt P33261). The experiment in a line: Cytochrome P450 Family 2 Subfamily C Member 19 (CYP2C19) small molecule antagonists: luciferase reporter qHTS assay (AID 1671197). Also: nearly all actives have a fitted effect of over 65% in size. Also: potency is read from the fitted curve at half-maximal effect. A digest of the protocol:
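Quantitative high-throughput screen of the Tox21 library using CYP2C19 with proluciferin substrate. Reaction: NADPH regeneration, 37C, 1 h, after 10 min compound preincubation at room temperature. Readout: luminescence.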
On the technique in general: In a reporter assay the amount or activity of a reporter protein is the signal.

Experiment [5] concerns the target Cytochrome P450 2C9 (Homo sapiens) (UniProt P11712). The experiment in a line: Cytochrome P450 Family 2 Subfamily C Member 9 (CYP2C9) small molecule antagonists: luciferase reporter qHTS assay (AID 1671198). Also: nearly all actives have a fitted effect of over 50% in size. Also: potency is read from the fitted curve at half-maximal effect. The method, boiled down:
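Enzyme-substrate mix preincubated with compound 10 min at room temperature; reaction started with NADPH regeneration solution, 1 h 37C. Luminescent luciferin product read after 20 min detection reagent.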

In experiment [6] the target is Cytochrome P450 1A2 (Homo sapiens) (UniProt P05177). In words: Cytochrome P450 Family 1 Subfamily A Member 2 (CYP1A2) small molecule antagonists: luciferase reporter qHTS assay (AID 1671199). Also: nearly all actives have a fitted effect of over 50% in size. Also: potency is read from the fitted curve at half-maximal effect. A digest of the protocol:
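P450-Glo CYP1A2, 1536-well qHTS: enzyme/proluciferin substrate + cpd (DMSO), 10 min RT; NADPH regen, 1 h RT; detection reagent, 20 min; luminescence, RLU.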

The target of experiment [7] is Cytochrome P450 3A4 (Homo sapiens) (UniProt P08684). In words: Cytochrome P450 Family 3 Subfamily A Member 4 (CYP3A4) small molecule antagonists: luciferase reporter qHTS assay (AID 1671201). Also: nearly all actives have a fitted effect of over 50% in size. Also: potency is read from the fitted curve at half-maximal effect. A digest of the protocol: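 qHTS, 1536-well. CYP3A4 + proluciferin substrate, cpd 10 min RT → NADPH regen 1 h RT → detection reagent 20 min → luminescence (RLU). Ketoconazole positive control.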
Chain of Cytochrome P450 3A4 (Homo sapiens) (P08684 whole entry, looked up): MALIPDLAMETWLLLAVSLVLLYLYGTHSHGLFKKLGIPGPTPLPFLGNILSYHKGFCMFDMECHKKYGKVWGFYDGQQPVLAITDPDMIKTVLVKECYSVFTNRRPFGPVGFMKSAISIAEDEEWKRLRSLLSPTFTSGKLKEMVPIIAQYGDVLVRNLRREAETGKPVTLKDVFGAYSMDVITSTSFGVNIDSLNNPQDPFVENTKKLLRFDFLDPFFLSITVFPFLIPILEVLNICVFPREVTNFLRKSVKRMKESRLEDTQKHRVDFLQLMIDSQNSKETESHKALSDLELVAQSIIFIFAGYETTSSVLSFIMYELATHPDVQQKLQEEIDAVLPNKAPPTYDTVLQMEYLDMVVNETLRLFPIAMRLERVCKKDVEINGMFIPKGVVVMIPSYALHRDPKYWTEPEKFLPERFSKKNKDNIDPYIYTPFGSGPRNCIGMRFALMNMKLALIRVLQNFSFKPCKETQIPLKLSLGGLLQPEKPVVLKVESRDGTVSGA

Experiment [8] addresses Voltage-gated inwardly rectifying potassium channel KCNH2 (Homo sapiens) (UniProt Q12809). The experiment in a line: Human Ether-a-go-go-Related Gene (hERG) channel small molecule antagonists: fluorescence cell-based qHTS assay (AID 1671200). Also: nearly all actives have a fitted effect of over 50% in size. Also: potency is read from the fitted curve at half-maximal effect. A digest of the protocol:
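Fluorescence at 540 nm emission (480 nm excitation) was recorded kinetically for 2 min at 1-second intervals once the thallium-containing stimulus reached cells previously loaded with FluxOR II dye.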

Experiment [9] concerns the target Nuclear receptor subfamily 1 group I member 2 (Rattus norvegicus) (UniProt Q9R1A7). The experiment in a line: Rat pregnane X receptor (rPXR) activation by small molecules, qHTS assay (AID 1346983). Also: nearly all actives have a fitted effect of over 20% in size. As to conditions: rPXR luciferase reporter cells, One-Glo luminescence, 24 h; max activation: hits give high values. The method, boiled down: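 Luminescent readout (One-Glo luciferase, 30 min room temperature) followed 24 hr compound treatment at 37 C of rPXR cells plated 2,000 per well and preincubated 5hr; qHTS format with compounds delivered in DMSO.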

The nature of experiment [10]: Caspase-3/7 induction in HepG2 cells by small molecules, qHTS cell viability counter screen (AID 1346981). Also: nearly all actives have a fitted effect of over 30% in size. Also: potency is read from the fitted curve at half-maximal effect. The method, boiled down:
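HepG2, WT, 2,000 cells/well; 5 hr pre-incubation 37 C/5% CO2; compound pin-transferred from DMSO; 16 hr exposure; CellTiter-Fluor, 1 hr; fluorescence read.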

Experiment [11] deals with Nuclear receptor subfamily 1 group I member 2 (Homo sapiens) (UniProt O75469). In words: CYP3A4 induction through human pregnane X receptor (PXR) by small molecules, qHTS assay (AID 1346984). Also: nearly all actives have a fitted effect of over 40% in size. The method, boiled down: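 Luminescence readout: luciferase signal after One-Glo (30 min, room temperature), following 3 h at 37C with 3uM final Luciferin-IPA P450 substrate. Cells were DPX-2 (HepG2, PXR/CYP3A4-luc co-transfected) dosed for 24 h.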
Chain of Nuclear receptor subfamily 1 group I member 2 (Homo sapiens) (O75469 whole entry, looked up): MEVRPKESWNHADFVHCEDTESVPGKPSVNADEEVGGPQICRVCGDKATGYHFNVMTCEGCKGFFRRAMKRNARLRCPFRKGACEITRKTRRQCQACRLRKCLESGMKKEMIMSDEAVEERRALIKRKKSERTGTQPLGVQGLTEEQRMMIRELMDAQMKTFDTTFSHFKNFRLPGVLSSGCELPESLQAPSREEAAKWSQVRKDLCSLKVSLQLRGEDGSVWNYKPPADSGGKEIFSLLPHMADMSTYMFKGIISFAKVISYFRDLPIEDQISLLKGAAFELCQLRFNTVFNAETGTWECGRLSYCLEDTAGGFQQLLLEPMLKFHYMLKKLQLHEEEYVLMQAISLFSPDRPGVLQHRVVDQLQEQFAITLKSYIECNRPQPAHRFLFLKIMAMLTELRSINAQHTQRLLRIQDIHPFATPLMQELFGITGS

The target is the same in experiment [12]. In words: Human pregnane X receptor (PXR) activation by small molecules, qHTS assay (AID 1346985). Also: nearly all actives have a fitted effect of over 40% in size. A digest of the protocol: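 DPX-2 cells (HepG2 co-transfected with a PXR response element and a CYP3A4-promoter luciferase construct) were seeded at 2,000 per well, rested 5 hr at 37C, then exposed to DMSO-dissolved compounds for 24 hr. Activation was read as luciferase luminescence.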
% is scaled to controls: 0 for no effect and ±100 for the full control effect.

Chain of Cytochrome P450 2D6 (Homo sapiens) (P10635 whole entry, looked up): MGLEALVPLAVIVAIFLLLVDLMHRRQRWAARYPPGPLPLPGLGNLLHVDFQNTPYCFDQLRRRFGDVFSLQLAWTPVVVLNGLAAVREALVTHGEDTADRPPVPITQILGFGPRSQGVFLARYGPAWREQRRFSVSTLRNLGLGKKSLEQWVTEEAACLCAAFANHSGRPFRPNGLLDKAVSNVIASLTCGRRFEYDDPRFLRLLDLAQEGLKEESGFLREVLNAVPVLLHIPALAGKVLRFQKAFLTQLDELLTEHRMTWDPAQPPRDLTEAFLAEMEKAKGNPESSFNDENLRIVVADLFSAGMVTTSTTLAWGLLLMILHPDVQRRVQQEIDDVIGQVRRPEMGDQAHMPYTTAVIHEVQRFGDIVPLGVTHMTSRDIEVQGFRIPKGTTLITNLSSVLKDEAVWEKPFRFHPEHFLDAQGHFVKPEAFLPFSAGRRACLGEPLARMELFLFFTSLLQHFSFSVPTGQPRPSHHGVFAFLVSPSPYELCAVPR
Chain of Nuclear receptor subfamily 1 group I member 2 (Rattus norvegicus) (Q9R1A7 whole entry, looked up): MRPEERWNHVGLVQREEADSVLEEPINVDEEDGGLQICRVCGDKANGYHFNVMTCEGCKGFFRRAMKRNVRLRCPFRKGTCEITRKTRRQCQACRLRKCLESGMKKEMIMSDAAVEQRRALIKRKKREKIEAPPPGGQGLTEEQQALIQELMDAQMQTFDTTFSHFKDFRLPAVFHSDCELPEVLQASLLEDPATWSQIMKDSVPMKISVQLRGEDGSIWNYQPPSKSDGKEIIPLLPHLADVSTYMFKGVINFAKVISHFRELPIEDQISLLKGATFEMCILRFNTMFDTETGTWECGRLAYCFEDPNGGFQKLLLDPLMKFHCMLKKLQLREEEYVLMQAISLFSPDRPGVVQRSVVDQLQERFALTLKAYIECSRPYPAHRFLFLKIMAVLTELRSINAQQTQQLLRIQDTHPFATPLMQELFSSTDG
Chain of Cytochrome P450 2C19 (Homo sapiens) (P33261 whole entry, looked up): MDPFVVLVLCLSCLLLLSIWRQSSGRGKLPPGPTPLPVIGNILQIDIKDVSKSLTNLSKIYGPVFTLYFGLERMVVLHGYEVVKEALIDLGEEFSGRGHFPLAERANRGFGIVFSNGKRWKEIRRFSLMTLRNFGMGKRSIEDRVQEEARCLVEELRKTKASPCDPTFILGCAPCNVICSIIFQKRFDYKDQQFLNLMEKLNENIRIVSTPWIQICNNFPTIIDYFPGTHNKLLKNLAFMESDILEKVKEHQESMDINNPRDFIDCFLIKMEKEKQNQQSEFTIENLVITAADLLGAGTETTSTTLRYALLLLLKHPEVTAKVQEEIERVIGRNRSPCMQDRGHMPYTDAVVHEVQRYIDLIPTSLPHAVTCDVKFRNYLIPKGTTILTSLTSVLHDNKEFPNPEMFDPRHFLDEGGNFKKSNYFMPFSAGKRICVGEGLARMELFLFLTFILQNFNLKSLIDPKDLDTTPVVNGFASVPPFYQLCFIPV
Chain of Cytochrome P450 1A2 (Homo sapiens) (P05177 whole entry, looked up): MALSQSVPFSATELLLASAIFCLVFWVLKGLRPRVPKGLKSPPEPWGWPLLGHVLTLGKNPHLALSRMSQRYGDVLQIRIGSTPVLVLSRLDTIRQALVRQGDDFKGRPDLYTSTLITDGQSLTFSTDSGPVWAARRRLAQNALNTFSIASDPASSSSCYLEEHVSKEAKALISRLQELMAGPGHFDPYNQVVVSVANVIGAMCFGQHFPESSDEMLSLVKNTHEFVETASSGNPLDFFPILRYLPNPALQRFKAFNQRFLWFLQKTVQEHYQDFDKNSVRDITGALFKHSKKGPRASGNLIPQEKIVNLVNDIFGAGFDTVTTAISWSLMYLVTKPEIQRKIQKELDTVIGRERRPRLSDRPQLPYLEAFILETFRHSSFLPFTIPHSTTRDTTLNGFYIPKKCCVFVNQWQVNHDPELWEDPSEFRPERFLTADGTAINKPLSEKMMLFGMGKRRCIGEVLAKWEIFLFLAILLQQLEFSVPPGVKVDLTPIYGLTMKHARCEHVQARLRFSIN
Chain of Cytochrome P450 2C9 (Homo sapiens) (P11712 whole entry, looked up): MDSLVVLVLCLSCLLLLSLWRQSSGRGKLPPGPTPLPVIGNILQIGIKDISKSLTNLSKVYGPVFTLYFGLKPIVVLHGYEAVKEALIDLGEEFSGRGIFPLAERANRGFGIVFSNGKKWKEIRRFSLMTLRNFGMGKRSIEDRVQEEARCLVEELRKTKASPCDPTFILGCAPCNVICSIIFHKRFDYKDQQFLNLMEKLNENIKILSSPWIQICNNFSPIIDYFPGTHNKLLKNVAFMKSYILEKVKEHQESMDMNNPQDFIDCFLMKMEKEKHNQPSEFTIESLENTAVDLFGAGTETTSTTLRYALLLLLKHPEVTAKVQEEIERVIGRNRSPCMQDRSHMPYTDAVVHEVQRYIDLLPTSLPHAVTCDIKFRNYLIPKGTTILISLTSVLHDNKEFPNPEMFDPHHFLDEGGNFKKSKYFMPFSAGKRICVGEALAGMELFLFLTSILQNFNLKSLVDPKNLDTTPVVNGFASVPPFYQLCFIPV
Chain of Voltage-gated inwardly rectifying potassium channel KCNH2 (Homo sapiens) (Q12809 whole entry, looked up): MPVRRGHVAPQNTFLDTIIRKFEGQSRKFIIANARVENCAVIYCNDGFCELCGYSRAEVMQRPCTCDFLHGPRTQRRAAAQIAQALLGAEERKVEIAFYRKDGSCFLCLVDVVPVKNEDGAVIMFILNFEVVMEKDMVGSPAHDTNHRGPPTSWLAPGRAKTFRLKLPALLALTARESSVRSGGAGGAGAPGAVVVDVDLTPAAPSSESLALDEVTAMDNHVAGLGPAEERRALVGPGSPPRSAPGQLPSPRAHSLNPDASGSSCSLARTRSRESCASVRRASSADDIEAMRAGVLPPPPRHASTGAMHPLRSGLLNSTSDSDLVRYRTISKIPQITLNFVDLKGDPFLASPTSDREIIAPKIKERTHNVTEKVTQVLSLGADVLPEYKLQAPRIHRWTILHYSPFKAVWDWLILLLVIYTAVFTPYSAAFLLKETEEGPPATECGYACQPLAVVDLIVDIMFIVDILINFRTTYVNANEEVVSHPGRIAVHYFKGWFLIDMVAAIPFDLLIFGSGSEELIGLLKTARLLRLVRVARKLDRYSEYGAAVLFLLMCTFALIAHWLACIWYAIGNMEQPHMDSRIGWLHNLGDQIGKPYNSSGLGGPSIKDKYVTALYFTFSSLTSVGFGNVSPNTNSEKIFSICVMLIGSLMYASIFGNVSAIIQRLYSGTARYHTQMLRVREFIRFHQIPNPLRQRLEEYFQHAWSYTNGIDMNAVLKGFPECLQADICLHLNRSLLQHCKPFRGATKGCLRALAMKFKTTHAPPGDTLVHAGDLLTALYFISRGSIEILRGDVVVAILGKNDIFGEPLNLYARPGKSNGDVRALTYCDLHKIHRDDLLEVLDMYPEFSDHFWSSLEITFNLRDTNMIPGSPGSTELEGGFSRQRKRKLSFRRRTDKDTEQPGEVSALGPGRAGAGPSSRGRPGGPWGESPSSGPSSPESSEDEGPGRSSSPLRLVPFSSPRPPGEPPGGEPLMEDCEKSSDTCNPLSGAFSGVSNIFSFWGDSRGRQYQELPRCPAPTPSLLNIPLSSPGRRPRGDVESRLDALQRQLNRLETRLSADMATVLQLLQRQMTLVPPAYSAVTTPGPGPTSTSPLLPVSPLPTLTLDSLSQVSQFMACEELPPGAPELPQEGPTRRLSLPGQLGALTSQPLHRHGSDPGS

For the molecule `CC(=O)CC(N)=O`, the Potency result in experiment [1], in experiment [2], in [3], in experiment [4], in experiment [5] and in [6] was “inactive” in each case. Also, in [7], the Potency entry was “inactive”.

As to `Cc1ccc(N=Nc2c(O)ccc3ccccc23)c(C)c1`, the Potency entry in experiment [1] and in [7] was “inactive” each time. Also, the Potency is 0.944 µM (active) in experiment [2], 17.4 µM (active) in experiment [3], 12.3 µM (active) in experiment [4] and 3.47 µM (active) in experiment [6].

`S=C1NC=NC2N=CNC12` (configuration not stated): the Potency result in [1], in experiment [8] and in [7] was “inactive” each time. Further, the Potency was 21.7 µM (active) in [2], 25.2 µM (active) in experiment [4], 39.9 µM (active) in experiment [5] and 71 µM (active) in experiment [6].

In the case of `Nc1cc([N+](=O)[O-])cc(Cl)c1O`, the Potency result in [1], in experiment [2], in [3] and in experiment [8] was “inactive” throughout. For the same molecule, the Potency was 79.6 µM (active) in [4] and 39.9 µM (active) in [5].

With `Cc1ccc2n[nH]nc2c1`, the Potency entry in [1], in [2], in experiment [3], in experiment [8] and in experiment [7] was “inactive” throughout.

For `CC(C)(c1ccc(Oc2ccc(N)cc2)cc1)c1ccc(Oc2ccc(N)cc2)cc1`, the Potency entry in experiment [1], in [3], in [6] and in experiment [8] was “inactive” throughout. For the same molecule, the Potency is 61.1 µM (active) in [2], 7.96 µM (active) in [4], 2.52 µM (active) in experiment [5] and 2.52 µM (active) in [7].

With `CCN(CCC#N)c1ccc(N=Nc2ccc([N+](=O)[O-])cc2)cc1`, the Potency result in experiment [1], in experiment [3], in experiment [4], in experiment [6], in experiment [8] and in experiment [7] was “inactive” throughout. For the same molecule, the Potency in experiment [2] is 6.11 µM (active).

In the case of `O=S(=O)(O)O`, the max activation in [9] was 0.359%.

Turning to `Cc1ccc(Cl)c(N)c1Cl`, the Potency result in experiment [1], in experiment [4], in experiment [8] and in [7] was “inactive” in each case.

For `CCCCCCCCCCCCCCCC[n+]1ccccc1`, in experiment [9], the max activation was -15.5%.

As for `CN1CCN(c2ccccc2/C=C2\SCCN(c3ccc(Cl)c(Cl)c3)C2=O)CC1`, the Potency in [10] is 61.1 µM (active); in experiment [3], 7.1 µM (active); in experiment [4], 5.03 µM (active); in experiment [5] it was 10 µM (active); in [7], 3.99 µM (active).

On to `CC(C)(C)c1ccc2c(S(=O)(=O)O)c(C(C)(C)C)ccc2c1`, for which the max activation in experiment [9] is -3.68%.

As to `Nc1cccnc1N`, the Potency result in [1], in [5], in experiment [8] and in experiment [7] was “inactive” each time.

As for `NCc1ccco1`, the Potency entry in [1], in experiment [2], in [4], in experiment [6], in experiment [8] and in experiment [7] was “inactive” each time.

As to `CC/C(=C(/c1ccc(O)cc1)c1ccc(OCCN(C)C)cc1)c1ccccc1`, the Potency is 28.5 µM (active) in [10], 18.6 µM (active) in experiment [3], 37.2 µM (active) in [4] and 37.2 µM (active) in [5].

As to `N#Cc1nc(Cl)c(Cl)c(Cl)c1Cl`, the Potency in experiment [10] was 43.3 µM (active); in experiment [2], 9.69 µM (active); in experiment [5] it was 79.6 µM (active); in experiment [6], 5.03 µM (active). The Potency entry in experiment [3], in experiment [8] and in [7] was “inactive” throughout.

For `CCCCCCCCCC[N+](C)(CCCCCCCCCC)CCC[Si](OC)(OC)OC`, the Potency is 61.1 µM (active) in experiment [10]; 3.17 µM (active) in [3]; 50.2 µM (active) in experiment [4]; 35.6 µM (active) in experiment [5]; 2.45 µM (active) in experiment [8]; 28.3 µM (active) in experiment [7]. The Potency result in experiment [2] was “inactive”.

Take `C=Cc1ccc(O)c(OC)c1`: the Potency entry in [1] and in experiment [8] was “inactive” in each case. The Potency was 79.6 µM (active) in [4], 31.7 µM (active) in experiment [5], 35.6 µM (active) in [6] and 20 µM (active) in experiment [7].

On to `CN(C)CCOc1ccc(/C(=C(/CCCl)c2ccccc2)c2ccccc2)cc1`, for which the Potency is 51 µM (active) in [1], 52.8 µM (active) in [3] and 52.8 µM (active) in experiment [4]. Besides, in experiment [9], the max activation is -3.02%.

For `CCCCCCCCCCCCCCCCCC(=O)O`, the max activation in experiment [9] is -4.34%.

`O=C(Cl)c1ccc(Cl)cc1Cl`: the Potency result in experiment [2], in experiment [3] and in [8] was “inactive” each time. The Potency in [6] was 63.3 µM (active).

For `c1ccc(C[P+](c2ccccc2)(c2ccccc2)c2ccccc2)cc1`, the Potency entry in [1], in experiment [5], in experiment [6] and in experiment [7] was “inactive” each time. Besides, the Potency in experiment [3] was 0.252 µM (active); in experiment [8] it was 3.09 µM (active).

In the case of `O=C1OC(=O)c2cc(-c3ccc4c(c3)C(=O)OC4=O)ccc21`, the Potency entry in experiment [1], in experiment [3], in experiment [8] and in experiment [7] was “inactive” throughout. Also, the Potency is 8.94 µM (active) in experiment [4] and 35.6 µM (active) in experiment [6].

`CCCCCCCCOC(=O)c1cc(O)c(O)c(O)c1`: the Potency in [1] is 1.54 µM (active); in experiment [3], 11.2 µM (active); in experiment [4] it was 5.64 µM (active); in experiment [5], 2.24 µM (active); in experiment [6] it was 71 µM (active); in experiment [7], 35.6 µM (active).

Consider `O=C(O)[C@H]1CN(C/C=C/P(=O)(O)O)CCN1`, for which the max activation in experiment [9] was -2.14%. Moreover, the Potency result in experiment [11] and in experiment [12] was “inactive” throughout.

As for `CCN(CC)C(=S)S`, the max activation in experiment [9] was -4.17%.

Turning to `CN1[C@@H](CC(=O)c2ccccc2)CCC[C@H]1C[C@H](O)c1ccccc1`, the max activation in experiment [9] was 4.75%. Moreover, in experiment [11], the Potency result is “inactive”.

For the molecule `CNCCC=C1c2ccccc2CCc2ccccc21`, the max activation in experiment [9] is -3.34%.

Consider `O.O.O.O.O.O.O.O=S(=O)([O-])[O-].[Co+2]`, for which the max activation in experiment [9] was -2.66%.

For `CCCCCCCCCCCCOS(=O)(=O)O`, in [9], the max activation is -3.52%.

As to `NCc1cccc(C2CCN(C(=O)c3ccc(C#Cc4ccccc4F)o3)CC2)c1`, the Potency entry in experiment [2] is “inactive”. Further, the Potency in [3] was 20 µM (active); in [4], 2 µM (active); in experiment [5], 0.071 µM (active); in experiment [6] it was 71 µM (active); in experiment [8], 11 µM (active); in experiment [7] it was 5.64 µM (active).

For the molecule `CN1CCN(CCCN2c3ccccc3Sc3ccc(Cl)cc32)CC1`, the Potency result in [1] and in [5] was “inactive” in each case. Also, the Potency in experiment [3] is 0.275 µM (active); in experiment [6], 2.57 µM (active).

`O=C(O)c1ccccc1O`: the max activation in [9] was -4.21%.

On to `CC(=O)[C@]1(O)Cc2c(O)c3c(c(O)c2[C@@H](O[C@H]2C[C@H](N)[C@H](O)[C@H](C)O2)C1)C(=O)c1ccccc1C3=O`, for which the Potency result in experiment [2], in experiment [11], in [12] and in experiment [8] was “inactive” in each case.

As to `c1ccc(-c2ccccc2-c2ccccc2)cc1`, the Potency entry in experiment [10], in experiment [3] and in [7] was “inactive” in each case. Also, the Potency in experiment [2] was 61.1 µM (active); in [4], 20 µM (active); in [5], 22.4 µM (active).

Turning to `COc1cc(NS(C)(=O)=O)ccc1Nc1c2ccccc2nc2ccccc12`, the max activation in [9] is -19%. In addition, the Potency result in experiment [11] is “inactive”.
